In ChEMBL document CHEMBL4513146, “CO-ADD screening of Karazin Kharkiv National University (Ukraine) compounds”:
Entries with a potency or affinity are not part of this list.

Experiments:
Staphylococcus aureus = settings: Concentration 32 ug.mL-1;; ASSAY_TEST Inhibition of Bacterial Growth; detection method Absorption (OD600); MEDIA CAMHB; plate type 384well; NBS; CORNING #3640; time 18 hr
Escherichia coli = settings: Concentration 32 ug.mL-1;; ASSAY_TEST Inhibition of Bacterial Growth; detection method Absorption (OD600); MEDIA CAMHB; plate type 384well; NBS; CORNING #3640; time 18 hr

Structure (SMILES)	Inhibition (Staphylococcus aureus)	Inhibition (Escherichia coli)
COc1cc(NC(=O)Cn2nc3c4c5c(sc4ncn3c2=O)CCCC5)cc(OC)c1OC	7.91%	-3.63%
COc1ccccc1N1CCN(C(=O)CSc2nnc3c(=O)n(-c4ccc(F)cc4)ccn23)CC1	6.93%	2.55%
COc1ccc(NC(=O)Cn2nc3c4cc(-c5ccc(C)cc5)nn4ccn3c2=O)c(OC)c1	1.08%	-1.29%
Cc1ccc(-c2ccc3nnc(CCC(=O)NCc4ccc(C(C)C)cc4)n3n2)cc1C	2.18%	-3.19%
O=c1n(Cc2cccc(C(F)(F)F)c2)nc2c(S(=O)(=O)N3CCCCCC3)cccn12	5.28%	-7.6%
Cc1ccc(-c2cc3c4nnc(SCC(=O)Nc5cccc(Br)c5)n4ccn3n2)cc1	5.15%	-4.56%
Cc1ccc(-c2cc3c4nn(CC(=O)NCc5ccc(Cl)cc5)c(=O)n4ccn3n2)cc1C	6.87%	6.43%
CCOc1ccccc1NC(=O)Cn1nc2c(SC3CCCCC3)nccn2c1=O	3%	-8.56%
COc1ccc(Cn2nc3ccc(-c4ccccc4)nn3c2=O)cc1F	20.86%	2.33%
Cc1cc(C)c(NC(=O)Cn2nc3ccc(SCc4ccc(Cl)cc4)nn3c2=O)c(C)c1	-5.02%	-8.63%
O=C(CCc1nnc2c(N3CCCCC3)nc3ccccc3n12)NCc1ccc(F)cc1	1.77%	-4.75%
O=C(Cn1nc2c(N3CCOCC3)nc3ccccc3n2c1=O)NCc1ccccc1Cl	-2.26%	-4.63%
O=C(CSc1nc2ccccc2n2cnnc12)Nc1cc(C(F)(F)F)ccc1Cl	6.84%	-4.72%
Cc1ccc(-n2ccn3c(SC(C)C(=O)Nc4ccc5c(c4)OCCO5)nnc3c2=O)cc1C (stereo unspecified)	12.06%	-2.85%
CC(=O)c1ccc(NC(=O)Cn2nc3c4cc(-c5ccc(Cl)cc5)nn4ccn3c2=O)cc1	8.4%	0.52%
O=C(Cn1nc2nc(Nc3ccc(F)cc3)ccn2c1=O)NCC1CCCO1 (stereo unspecified)	2.52%	-9.11%
CCC(Sc1nnc2c(=O)n(-c3cccc(OC)c3)ccn12)C(=O)Nc1cc(F)ccc1F (stereo unspecified)	3.22%	-7.17%

Structure (SMILES)	Inhibition (Staphylococcus aureus)	Inhibition (Escherichia coli)
O=C(CCc1nnc2c(N3CCCCC3)nc3ccccc3n12)NCc1ccc(Cl)cc1	12.63%	0.78%
COc1ccc(NC(=O)Cn2c(=O)c3nnc(C)n3c3ccccc32)cc1Cl	14.24%	3.26%
COc1cccc(NC(=O)Cn2nc3c(Oc4cccc(OC)c4)nccn3c2=O)c1	-17.16%	2.27%
CCc1nnc2c(SCC(=O)NCc3ccccc3Cl)nc3ccccc3n12	4.41%	-6.59%
Cc1ccccc1Oc1nc2ccccc2n2c(=O)n(CC(=O)Nc3cccc(C(F)(F)F)c3)nc12	7.78%	2.27%
Cc1c(Cl)cccc1NC(=O)Cn1nc2c3c4c(sc3ncn2c1=O)CCCCC4	3.69%	-0.38%
Cc1ccc(-n2ccn3c(SCC(N)=O)nnc3c2=O)cc1C	19.3%	0.16%
COc1cc(NC(=O)Cn2nc3ccc(SC4CCCCC4)nn3c2=O)cc(OC)c1	-2.94%	-6.19%
CC(C)CCn1c(=O)c2sccc2n2c(=O)n(CCOc3ccccc3)nc12	0.45%	-7.84%
COc1cccc(-n2ccn3c(SCc4cccc(Cl)c4)nnc3c2=O)c1	12.15%	-0.34%
Cc1cc(C)cc(NC(=O)Cn2nc3ccc(-c4ccc(C)c(C)c4)nn3c2=O)c1	1.36%	-7.85%
CCCCc1ccc(NC(=O)Cn2nc3c(Sc4ccccc4)nccn3c2=O)cc1	4.84%	-9.71%
C=Cc1ccc(CN(c2ccc(C(C)C)cc2)S(=O)(=O)c2cccn3cnnc23)cc1	7.94%	0.1%
COc1ccc(C(=O)CSc2nnc3c(=O)n(-c4ccc(F)c(F)c4)ccn23)cc1	14.04%	-0.82%
COc1ccc(NC(=O)Cn2nc3c(Sc4ccccc4)nccn3c2=O)cc1	7.67%	-3.96%
COC(=O)c1ccc(CN(c2ccc(Cl)cc2)S(=O)(=O)c2ccc3nncn3c2)o1	10.93%	-7.28%
